PubChem BioAssay (Tox21)
The source made the active and inactive calls. Unless noted, the call rests on the fitted dose curve; in most records, active means well fitted curve in the direction sought with a large enough effect in the repeat runs; inconclusive means weak or mixed curves; inactive means no such curve, though single readings can be large; an effect the other way counts as inactive or inconclusive.

Tests used:
[1] = qHTS assay for small molecule agonists of the p53 signaling pathway (AID 651631; calls by dose curve; further: nearly all actives have a fitted effect of over 15% in size)
In short: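 HCT-116 cells carrying a beta-lactamase reporter under p53 response elements were dosed with compound for 16 h at 37 °C. LiveBLAzer B/G FRET substrate was then added for 2 h at room temperature, and fluorescence intensity was read to detect pathway agonism.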

[2] = qHTS assay for small molecule agonists of the p53 signaling pathway - cell viability (AID 651633; calls by dose curve;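 further: p53RE-bla HCT reporter cells with a stable beta-lactamase p53 reporter; series mostly up to about 83 µM; nearly all actives have a fitted effect of over 30% in size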)
In short: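 p53RE-bla cells were treated with compound for 16 hours at 37 C. Cytotoxicity was then measured as CellTiter-Glo luminescence after 30 min at room temperature.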

[3] = qHTS assay to test for compound auto fluorescence at 590 nm (red) in HepG2 cells (AID 720674)
In short: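 Seeding: 2,000 HepG2 cells/well, MEM/10% FBS, overnight 37 C. Dosing: compound vs DMSO. Incubation: 1 hr, 37 C, 5% CO2. Read: fluorescence 540 ex/590 em, Rose Bengal sodium as red reference.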

[4] = qHTS assay to test for compound auto fluorescence at 460 nm (blue) in HEK293 cells (AID 720678)
In short: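 Blue-channel (Ex/Em 405/460 nm) intensity measured in HEK293 cultures after overnight compound exposure at 37C; signal expressed relative to triamterene. Cells plated 2,000 per well in 10% dialyzed FBS medium and allowed 4-5 hr to attach.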

[5] = qHTS assay to test for compound auto fluorescence at 460 nm (blue) in HEK293 cell free culture (AID 720681)
In short: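 Compounds were added to cell-free DMEM with 10% FBS and fluorescence read directly. The blue channel used 405 nm excitation and 460 nm emission, with triamterene as the reference fluorophore.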

[6] = qHTS assay to test for compound auto fluorescence at 590 nm (red) in HEK293 cell free culture (AID 720683)
In short: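 Cell-free wells of DMEM with 10% FBS received compound, and intrinsic fluorescence was read at excitation/emission 540/590 nm. Values expressed as equivalence to Rose Bengal sodium.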

[7] = qHTS assay to test for compound auto fluorescence at 460 nm (blue) in HepG2 cells (AID 720687)
In short: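 HepG2 cells in MEM with 10% FBS, attached overnight at 37 C, were exposed to compound or DMSO for 1 hr at 37 C, 5% CO2. Blue fluorescence was read at 405/460 nm, with triamterene as reference fluorophore.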

[8] = biological target: Glucocorticoid receptor (Homo sapiens) (UniProt P04150); experiment: qHTS assay to identify small molecule antagonists of the glucocorticoid receptor (GR) signaling pathway (AID 720692; active means well fitted inhibition curve with a large enough effect in the signal ratio in the repeat runs, not every such curve was filed as active; inconclusive means weak or mixed curves, or effect the other way; inactive means no such curve, though single readings can be large or run the other way; the % refers to the signal ratio; further: potency means the concentration at half of the fitted maximal effect)
Chain of Glucocorticoid receptor (Homo sapiens) (P04150 whole entry, looked up): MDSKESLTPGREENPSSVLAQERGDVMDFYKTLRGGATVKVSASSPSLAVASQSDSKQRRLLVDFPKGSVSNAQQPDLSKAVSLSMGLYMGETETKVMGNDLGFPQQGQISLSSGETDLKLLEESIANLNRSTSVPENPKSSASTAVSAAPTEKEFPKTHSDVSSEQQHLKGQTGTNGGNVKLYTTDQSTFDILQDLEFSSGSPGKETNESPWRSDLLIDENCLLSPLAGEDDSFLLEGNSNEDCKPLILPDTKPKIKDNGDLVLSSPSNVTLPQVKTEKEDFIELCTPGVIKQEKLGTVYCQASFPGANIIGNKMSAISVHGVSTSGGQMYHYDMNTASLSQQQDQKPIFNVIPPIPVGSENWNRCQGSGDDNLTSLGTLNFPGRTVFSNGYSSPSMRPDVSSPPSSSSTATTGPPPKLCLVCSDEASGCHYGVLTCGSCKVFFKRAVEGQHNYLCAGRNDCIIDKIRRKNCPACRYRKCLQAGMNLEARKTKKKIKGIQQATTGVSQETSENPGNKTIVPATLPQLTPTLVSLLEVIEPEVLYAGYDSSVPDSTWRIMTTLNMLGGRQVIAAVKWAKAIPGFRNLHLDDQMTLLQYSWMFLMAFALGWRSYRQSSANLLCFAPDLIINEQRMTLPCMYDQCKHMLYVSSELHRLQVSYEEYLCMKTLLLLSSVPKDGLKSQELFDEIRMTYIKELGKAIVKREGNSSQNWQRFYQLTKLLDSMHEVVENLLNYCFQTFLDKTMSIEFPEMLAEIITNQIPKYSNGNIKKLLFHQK
In short: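 Inhibition of dexamethasone-driven (5 nM final) beta-lactamase expression was measured in GRE-reporter HeLa cells over 18 h at 37C. Fluorescence was read after 2 h with the B/G FRET substrate at room temperature.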

[9] = qHTS assay for identifying genotoxic compounds that show differential cytotoxicity against isogenic chicken DT40 cell lines with known DNA damage response pathways - wild type cell line (AID 743012); further: nearly all actives have a fitted effect of over 60% in size; further: potency means the concentration at half of the fitted maximal effect
In short: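 Viability by ATP luminescence (CellTiter-Glo, 30 min RT) after 40 h compound treatment at 37 C/5% CO2, using 300 parental DNA repair-proficient DT40 cells per well.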

[10] = qHTS assay for identifying genotoxic compounds that show differential cytotoxicity against isogenic chicken DT40 cell lines with known DNA damage response pathways - Rad54/Ku70 mutant cell line (AID 743015); further: nearly all actives have a fitted effect of over 60% in size; further: potency means the concentration at half of the fitted maximal effect
[11] = qHTS assay to identify small molecule antagonists of the androgen receptor (AR) signaling pathway - cell viability counter screen (AID 743033; further: nearly all actives have a fitted effect of over 45% in size)
[12] = biological target: Aryl hydrocarbon receptor (Homo sapiens) (UniProt P35869); experiment: qHTS assay to identify small molecule that activate the aryl hydrocarbon receptor (AhR) signaling pathway (AID 743085);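 further: HG2L7.5c1 human HepG2 liver cells with stably integrated DRE-driven firefly reporter; series mostly up to about 70 µM; nearly all actives have a fitted effect of over 15% in size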
Chain of Aryl hydrocarbon receptor (Homo sapiens) (P35869 whole entry, looked up): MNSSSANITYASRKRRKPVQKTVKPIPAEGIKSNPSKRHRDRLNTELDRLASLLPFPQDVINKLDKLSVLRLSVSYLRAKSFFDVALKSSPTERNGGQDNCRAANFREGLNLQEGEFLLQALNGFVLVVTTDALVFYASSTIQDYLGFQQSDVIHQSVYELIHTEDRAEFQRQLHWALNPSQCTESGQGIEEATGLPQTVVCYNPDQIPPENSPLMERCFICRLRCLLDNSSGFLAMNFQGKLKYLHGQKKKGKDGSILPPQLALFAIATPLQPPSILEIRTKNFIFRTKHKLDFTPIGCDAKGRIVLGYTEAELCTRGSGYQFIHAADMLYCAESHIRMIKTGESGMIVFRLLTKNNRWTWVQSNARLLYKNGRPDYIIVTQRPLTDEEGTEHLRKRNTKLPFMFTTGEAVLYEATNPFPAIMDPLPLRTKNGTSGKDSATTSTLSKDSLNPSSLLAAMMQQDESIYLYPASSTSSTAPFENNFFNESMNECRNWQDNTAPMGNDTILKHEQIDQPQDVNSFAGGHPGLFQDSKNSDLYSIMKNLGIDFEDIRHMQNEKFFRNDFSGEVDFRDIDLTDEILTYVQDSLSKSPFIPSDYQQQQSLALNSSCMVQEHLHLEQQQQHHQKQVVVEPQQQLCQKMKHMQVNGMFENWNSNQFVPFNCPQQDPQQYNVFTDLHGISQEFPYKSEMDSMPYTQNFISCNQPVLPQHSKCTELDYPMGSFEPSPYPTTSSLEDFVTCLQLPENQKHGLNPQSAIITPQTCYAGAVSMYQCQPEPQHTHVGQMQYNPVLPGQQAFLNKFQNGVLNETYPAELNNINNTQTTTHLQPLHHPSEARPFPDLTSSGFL
In short: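 HepG2 cells stably carrying a 20-DRE firefly luciferase reporter (HG2L7.5c1) treated with compound for 24 hr at 37C. Luciferase read by ONE-Glo luminescence, with CellTiter-Fluor viability read first.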

[13] = biological target: Peroxisome proliferator-activated receptor gamma (Homo sapiens) (UniProt P37231); experiment: qHTS assay to identify small molecule agonists of the peroxisome proliferator-activated receptor gamma (PPARg) signaling pathway (AID 743094; active means well fitted activation curve with a large enough effect in the signal ratio in the repeat runs, not every such curve was filed as active; inconclusive means weak or mixed curves, or effect the other way; inactive means no such curve, though single readings can be large or run the other way; the % refers to the signal ratio)
Chain of Peroxisome proliferator-activated receptor gamma (Homo sapiens) (P37231 whole entry, looked up): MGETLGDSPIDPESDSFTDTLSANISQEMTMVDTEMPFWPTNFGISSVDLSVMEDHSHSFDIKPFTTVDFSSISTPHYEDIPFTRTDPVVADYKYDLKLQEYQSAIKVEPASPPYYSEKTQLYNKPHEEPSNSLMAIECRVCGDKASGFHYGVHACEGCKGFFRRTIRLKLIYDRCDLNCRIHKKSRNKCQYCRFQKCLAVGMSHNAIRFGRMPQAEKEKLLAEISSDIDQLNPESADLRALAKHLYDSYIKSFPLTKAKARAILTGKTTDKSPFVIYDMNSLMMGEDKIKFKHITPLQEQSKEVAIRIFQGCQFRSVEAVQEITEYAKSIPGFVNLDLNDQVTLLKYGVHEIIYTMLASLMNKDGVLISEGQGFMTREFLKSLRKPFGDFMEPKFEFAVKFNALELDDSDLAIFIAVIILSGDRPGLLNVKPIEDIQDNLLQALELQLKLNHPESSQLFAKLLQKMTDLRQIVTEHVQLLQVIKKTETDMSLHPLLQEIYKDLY
In short: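 Agonist activity was taken from a beta-lactamase reporter (FRET substrate, 1 h at room temperature) in HEK293H cells carrying a PPARg UAS-bla construct. Compounds in DMSO were incubated 17 h at 37C after a 5 h cell pre-incubation.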

[14] = qHTS assay to test for compound auto fluorescence at 535 nm (green) in HEK293 cell free culture (AID 720682)
In short: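 Green-label autofluorescence (485 nm excitation, 535 nm emission) measured on compound added to cell-free culture medium (DMEM, 10% FBS). Output is expressed relative to fluorescein.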

[15] = qHTS assay for identifying genotoxic compounds that show differential cytotoxicity against isogenic chicken DT40 cell lines with known DNA damage response pathways - Rev3 mutant cell line (AID 743014); further: nearly all actives have a fitted effect of over 55% in size; further: potency means the concentration at half of the fitted maximal effect
[16] = biological target: Estrogen receptor (Homo sapiens) (UniProt P03372); experiment: qHTS assay to identify small molecule agonists of the estrogen receptor alpha (ER-alpha) signaling pathway (AID 743075; calls by dose curve;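 further: HEK293 GripTite cells with ER-alpha and UAS-driven beta-lactamase reporter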; further: potency means the concentration at half of the fitted maximal effect)
Chain of Estrogen receptor (Homo sapiens) (P03372 whole entry, looked up): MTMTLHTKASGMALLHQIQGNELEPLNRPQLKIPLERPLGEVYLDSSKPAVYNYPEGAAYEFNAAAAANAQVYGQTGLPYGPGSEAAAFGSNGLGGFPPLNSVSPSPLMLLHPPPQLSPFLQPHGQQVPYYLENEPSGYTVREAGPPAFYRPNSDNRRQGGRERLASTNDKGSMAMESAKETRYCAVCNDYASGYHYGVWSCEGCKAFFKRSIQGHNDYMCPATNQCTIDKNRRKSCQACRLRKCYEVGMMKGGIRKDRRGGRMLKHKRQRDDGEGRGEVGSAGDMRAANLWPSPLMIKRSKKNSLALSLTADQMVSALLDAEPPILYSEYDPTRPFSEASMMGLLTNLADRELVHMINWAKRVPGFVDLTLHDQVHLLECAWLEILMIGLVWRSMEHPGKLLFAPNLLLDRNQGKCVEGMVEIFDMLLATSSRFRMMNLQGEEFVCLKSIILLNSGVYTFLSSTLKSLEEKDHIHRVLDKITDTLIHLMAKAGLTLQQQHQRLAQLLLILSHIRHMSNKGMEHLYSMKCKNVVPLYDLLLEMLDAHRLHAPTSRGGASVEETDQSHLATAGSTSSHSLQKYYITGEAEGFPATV

[17] = biological target: Estrogen receptor (Homo sapiens) (UniProt P03372); experiment: qHTS assay to identify small molecule agonists of the estrogen receptor alpha (ER-alpha) signaling pathway using the BG1 cell line (AID 743079); further: nearly all actives have a fitted effect of over 20% in size; further: potency means the concentration at half of the fitted maximal effect
[18] = qHTS assay to identify small molecule antagonists of the estrogen receptor alpha (ER-alpha) signaling pathway using the BG1 cell line (AID 743080; calls by dose curve;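 further: BG1 cells stimulated with 17beta-estradiol alongside compound; nearly all actives have a fitted effect of over 25% in size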; further: potency means the concentration at half of the fitted maximal effect)
In short: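 Luciferase inhibition measured with ONE-Glo after 30 min at RT in BG1Luc4E2 cells given test compounds and 17beta-estradiol for 21.5 h at 37 C; CellTiter-Fluor viability read in the same wells beforehand.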

[19] = biological target: Nuclear receptor subfamily 1 group I member 2 (Homo sapiens) (UniProt O75469); experiment: CYP3A4 induction through human pregnane X receptor (PXR) by small molecules, qHTS assay (AID 1346984); further: nearly all actives have a fitted effect of over 40% in size
In short: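 Read-out is luminescence after One-Glo addition, following a 3 hr, 37C incubation with Luciferin-IPA CYP3A4 substrate (3uM final). Before that, compounds were on DPX-2 cells (HepG2 co-transfected with PXR element plus CYP3A4-promoter luciferase) for 24 hr at 37C.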

[20] = biological target: Nuclear receptor subfamily 1 group I member 2 (Homo sapiens) (UniProt O75469); experiment: Human pregnane X receptor (PXR) activation by small molecules, qHTS assay (AID 1346985); further: nearly all actives have a fitted effect of over 40% in size
In short: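 DPX-2 cells (HepG2 co-transfected with a PXR response element and a CYP3A4-promoter luciferase construct) were seeded at 2,000 per well, rested 5 hr at 37C, then exposed to DMSO-dissolved compounds for 24 hr. Activation was read as luciferase luminescence.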

Measured: Potency

C[C@@H]1[C@@H]2Cc3ccc(O)cc3[C@@]1(C)CCN2CC1CC1
not listed: [14] | [15] | [16] | [17] | [18] | [19] | [20]
inactive: all other assays above

N#CC(C#N)=Cc1cc(O)c(O)c(O)c1
active: [9] 21.1 µM | [15] 26.6 µM | [10] 21.1 µM
not listed: [3] | [8] | [12] | [19] | [20]
inactive: all other assays above

c1ccc2c(c1)Sc1ccccc1N2C[C@@H]1CN2CCC1CC2
not listed: [9] | [15] | [16] | [17] | [18] | [19] | [20]
inactive: all other assays above

Oc1ccc2c3c1O[C@H]1[C@@H](O)C=C[C@H]4[C@H](C2)NCC[C@@]341
inactive: [1] | [2] | [3] | [5] | [14] | [7] | [9] | [10] | [11] | [12]

CN1C(=O)CC(=O)N(c2ccccc2)c2cc(Cl)ccc21
not listed: [11] | [20]
inactive: all other assays above

C[C@]12CCC(=O)C[C@@H]1CC[C@@H]1[C@@H]2CC[C@@]2(C)[C@H]1CC[C@]2(C)O
active: [8] 8.49 µM | [16] 477 nM [inconclusive] | [17] 150 nM
not listed: [2] | [19] | [20]
inactive: all other assays above

COC(=O)[C@H]1[C@@H](OC(=O)c2ccccc2)C[C@@H]2CC[C@H]1N2C
not listed: [8] | [12] | [14] | [15] | [19] | [20]
inactive: all other assays above

CC(N)Cc1ccc2c(c1)OCO2 (configuration not stated)
not listed: [3] | [6] | [7] | [8] | [19] | [20]
inactive: all other assays above

CCC1(c2ccccc2)C(=O)NC(=O)N(C)C1=O (configuration not stated)
not listed: [6] | [7] | [16] | [17] | [18] | [19]
inactive: all other assays above

CN1CC[C@@]23CCCC[C@@H]2[C@@H]1Cc1ccc(O)cc13
inactive: [2] | [3] | [4] | [14] | [6] | [9] | [10] | [16] | [18] | [12] | [13]

O=P1(N(CCCl)CCCl)NC(OO)CCO1 (configuration not stated)
active: [15] 13.3 µM
not listed: [1] | [5] | [6] | [11] | [12] | [19] | [20]
inactive: all other assays above

Cc1nnc2n1-c1sc(Br)cc1C(c1ccccc1Cl)=NC2
active: [8] 10.7 µM | [10] 26.6 µM | [18] 11.9 µM
not listed: [1] | [9] | [17] | [19] | [20]
inactive: all other assays above

CCCCNC(C)(C)[P+](=O)O
inactive: [2] | [4] | [14] | [9] | [10] | [11] | [16] | [17] | [18] | [13]
